gsp antag: antagonists of gsp mutant (McCune-Albright syndrome). gsp-mutant cells, cAMP HTRF, 30 min. Potency, µM (top dose mostly 76.9 µM), inactives show at the top dose activity change, negative = inhibition, most hits filed as inhibitors. 340,000 compounds, 0.4% hits; calls by dose curve; cell line not stated here;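 further: intracellular cAMP measured with PDE inhibitor Ro 20-1724 present during compound exposure; potency means the concentration at half of the fitted maximal effect; on the % scale 0 is the no-effect control and ±100 the full control effect; nearly all actives have a fitted effect of over 65% in size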
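Cells, 2000/well, grown 16–24 h in DMEM 10% FBS with 0.5 mg/ml G418, then compounds plus […] (300 uM addition stock), 30 min at 37C. cAMP read by HTRF (cAMP-d2 and anti-cAMP antibody-K in lysis buffer) after 30 min RT.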
RXFP1 antagonist: blocks the human relaxin receptor RXFP1. AID 1259400. HEK293-RXFP1, relaxin-stimulated cAMP HTRF, 30 min; stronger effect = lower value. 350,000 compounds, 0.59% hits. activity change, negative = inhibition, % at 57.5 µM;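 active means activity change of -60% or lower, but not beyond a set lower limit; inconclusive means change between -60% and -40%, or beyond the set limit; inactive means change above -40%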; further: on the % scale 0 is the no-effect control and ±100 the full control effect
Target sequence (Q9HBX9 whole entry, looked up): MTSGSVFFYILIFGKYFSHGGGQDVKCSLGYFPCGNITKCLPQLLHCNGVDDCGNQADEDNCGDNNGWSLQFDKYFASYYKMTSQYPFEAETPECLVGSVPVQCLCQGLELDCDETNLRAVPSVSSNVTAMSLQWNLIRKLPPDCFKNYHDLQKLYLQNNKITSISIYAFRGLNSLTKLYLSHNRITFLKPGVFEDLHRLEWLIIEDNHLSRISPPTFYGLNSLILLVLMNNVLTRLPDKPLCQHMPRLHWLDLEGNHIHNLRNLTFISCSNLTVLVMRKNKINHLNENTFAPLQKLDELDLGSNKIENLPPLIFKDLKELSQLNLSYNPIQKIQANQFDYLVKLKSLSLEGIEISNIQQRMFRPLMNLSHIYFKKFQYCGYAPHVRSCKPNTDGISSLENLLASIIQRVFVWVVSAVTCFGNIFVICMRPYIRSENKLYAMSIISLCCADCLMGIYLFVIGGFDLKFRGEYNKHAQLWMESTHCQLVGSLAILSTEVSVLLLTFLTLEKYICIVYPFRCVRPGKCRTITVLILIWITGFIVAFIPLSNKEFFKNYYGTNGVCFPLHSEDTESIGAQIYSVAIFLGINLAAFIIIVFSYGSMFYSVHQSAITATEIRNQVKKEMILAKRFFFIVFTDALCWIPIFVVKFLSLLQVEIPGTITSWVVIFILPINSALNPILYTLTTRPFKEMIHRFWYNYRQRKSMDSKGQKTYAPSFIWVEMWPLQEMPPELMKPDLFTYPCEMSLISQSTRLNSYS
gsp ag: gsp mutant agonism; gsp mutant cells, cAMP HTRF, 30 min; Potency, µM (highest dose often 76.9 µM), for the others: top-dose activation (cAMP increase), actives largely listed as activators; 340,000 compounds, 0.13% hits; active means well fitted activation curve with a large enough effect; inconclusive means small, poorly fitted or top-dose-only effect, or another doubt; inactive means no such curve, though single readings can be large or run the other way; cell line not stated here;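 further: phosphodiesterase inhibitor Ro 20-1724 added with compounds to block cAMP breakdown; potency means the concentration at half of the fitted maximal effect; nearly all actives have a fitted effect of over 60% in size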
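Cells in DMEM/10% FBS with G418 were pretreated with compounds in DMSO plus […] (300 uM stock) for 30 min at 37C. cAMP was measured by HTRF (cAMP-d2 plus anti-cAMP antibody-K) after 30 min at room temperature.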
TSHR antagonist: antagonists of human thyroid stimulating hormone receptor; TSHR-expressing cells, TSH-stimulated cAMP HTRF, 2 h; stronger effect = lower value; 330,000 compounds, 0.2% hits; activity change, negative = inhibition, % at 11.5 µM; P16473; AID 504810;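 active means activity change below a set negative limit, meaning inhibition stronger than a set level, cut at about -70% in these data; inconclusive means activity change between two set negative limits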; further: on the % scale 0 is the no-effect control and ±100 the full control effect
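TSHR-expressing cells were treated with compounds, then stimulated with TSH at EC80 (4nM final) for 2 hours at 37 deg C. Cellular cAMP was measured by HTRF competition between lysate cAMP and cAMP-d2 for a cryptate-labelled anti-cAMP antibody.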
RXFP1 agonist: RXFP1 (human) receptor agonism | 370,000 compounds, 0.3% hits | Q9HBX9 | Potency, µM (highest dose often 57.5 µM), inactives show at the top dose activation, most hits filed as activators | HEK293T-RXFP1 cAMP TR-FRET, 30 min; response scale: percent of porcine relaxin response, buffer zero | AID 2676; active means well fitted activation curve with a large enough effect; inconclusive means small, poorly fitted or top-dose-only effect; further: potency means the concentration at half of the fitted maximal effect; on the % scale 0 is the no-effect control and ±100 the full control effect; nearly all actives have a fitted effect of over 60% in size
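HEK293T cells stably expressing RXFP1 were pretreated with the PDE4 inhibitor Ro 20174, exposed to compounds for 30 min at 37C, lysed, and cAMP was read by TR-FRET. Data normalized to buffer (basal) and 29 nM porcine relaxin (100%).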
* hit, by the source's call; [ ] = dose if it differs, or a comment. Only some compounds are listed: those with a hit (about 1% of all), similar ones and a draw of the others.

Screening Cc1ccc(C(=O)c2coc3cc([N+](=O)[O-])c(O)c([N+](=O)[O-])c23)cc1 returned gsp antag 35.5µM*, RXFP1 antagonist -6.0, gsp ag -68.0%, TSHR antagonist -13.2 and RXFP1 agonist -2.0%.
Screening CC(=O)Nc1ccc(NC(=O)c2nc(S(=O)(=O)Cc3ccccc3)ncc2Cl)cc1 returned gsp antag -3.5%, RXFP1 antagonist inconclusive, gsp ag -7.4%, TSHR antagonist inconclusive and RXFP1 agonist -2.7%.
COC(=O)c1c(C)nsc1NC(=O)Oc1ccccc1 was read as gsp antag 8.0%, RXFP1 antagonist 15.2, gsp ag 4.47µM*, TSHR antagonist 3.1 and RXFP1 agonist 2.9%.
Screening O=C(c1ccc2c(c1)N(Cc1cccc(Cl)c1)C(=O)c1ccccc1S2(=O)=O)N1CCc2ccccc21 returned RXFP1 antagonist -9.4 and RXFP1 agonist 0.6%.
For O=C(COc1ccc([N+](=O)[O-])cc1)N(Cc1ccccc1)Cc1ccccc1 the results were gsp antag -19.3%, gsp ag -46.4%, TSHR antagonist -6.6 and RXFP1 agonist 0.7%.
For O=C(Nc1ccccc1)Nc1ncc([N+](=O)[O-])s1 the results were gsp antag 28.2µM*, RXFP1 antagonist -17.9, gsp ag -12.1%[15.4 µM], TSHR antagonist inconclusive and RXFP1 agonist 1.0%.
`CC(C)[C@H](NC(=O)c1ccccc1)C(=O)OCC(=O)/C=C1/N(C)c2ccccc2C1(C)C` gave gsp antag 35.5µM*, RXFP1 antagonist -21.1, gsp ag -16.0%, TSHR antagonist -12.0 and RXFP1 agonist -0.4%.
`Cc1cc(C(F)F)n2nc(C(=O)Nc3ccc(F)c(Cl)c3)nc2n1` gave RXFP1 agonist 0.7%.
`Cc1ccc(CN(Cc2ccco2)C(=O)COc2cccc(C)c2C)o1` gave RXFP1 antagonist -96.1* and RXFP1 agonist -0.1%.
`COc1ccccc1NC(=O)CN1C(=O)c2cccc3cccc1c23` gave RXFP1 antagonist 7.1 and RXFP1 agonist 3.0%.
S=c1[nH]c2cnc(Cl)nc2[nH]1 was read as gsp antag 4.2%, RXFP1 antagonist -1.5 and gsp ag inconclusive.
CCOC(=O)c1ccc(NC(=O)CCc2nc(-c3ccccc3)no2)cc1 was read as gsp antag 39.8µM*, RXFP1 antagonist -16.7, gsp ag -18.7%, TSHR antagonist -17.7 and RXFP1 agonist -0.6%.
For Cc1ccc(-n2c(C)cc(/C=C(\C#N)C(=O)Nc3ccc(C)c(C)c3)c2C)cc1 the results were RXFP1 agonist -4.8%.
O=C(c1ccc2c(c1)N(Cc1ccccc1Cl)C(=O)c1ccccc1S2)N1CCCC1 was read as RXFP1 antagonist -68.4* and RXFP1 agonist -3.9%.
COc1ccc(OC)c(NC(=O)c2nc(SCc3ccc(F)cc3)ncc2Cl)c1 was read as RXFP1 antagonist -1.4 and RXFP1 agonist 0.1%.
For S=c1nc(-c2ccccc2)[nH]c2ccccc12 the results were gsp antag 9.4%, RXFP1 antagonist 6.2, gsp ag 15.8µM*, TSHR antagonist -5.5 and RXFP1 agonist inconclusive.
For O=C(CCNC(=O)N1CC(=O)Nc2ccccc21)NCc1cccc(Cl)c1 the results were gsp antag 8.1%, RXFP1 antagonist -92.3*, gsp ag 9.8%, TSHR antagonist -10.0 and RXFP1 agonist 0.4%.
CC[n+]1ccc(/C=C/c2ccc(N(C)C)cc2)c2ccccc21 was read as gsp antag inconclusive, RXFP1 antagonist inconclusive, gsp ag -143.5%, TSHR antagonist -70.8* and RXFP1 agonist -15.6%.
For COc1ccc(C(=O)NC2CCCCCC2)cc1S(=O)(=O)N1CCCC1 the results were gsp antag 11.2µM*, RXFP1 antagonist -4.4, gsp ag 4.4%[15.4 µM], TSHR antagonist -4.7 and RXFP1 agonist 1.0%.
Screening COc1ccc(/C=N\NC(=O)c2ccccc2Cl)cc1COc1c(F)c(F)c(F)c(F)c1F returned gsp antag -14.9%, RXFP1 antagonist -12.7, gsp ag 17.7%[15.4 µM], TSHR antagonist 4.0 and RXFP1 agonist -0.2%.
`Cc1cccc(N2CCN(C(=O)CCn3c(=S)[nH]c4cc5c(cc4c3=O)OCO5)CC2C)c1` (stereo not given) gave gsp antag -18.6%, RXFP1 antagonist -77.2*, gsp ag 21.4%, TSHR antagonist -17.2 and RXFP1 agonist 0.1%.
Screening O=C(COc1ncnc2cc([N+](=O)[O-])ccc12)N(CCc1ccccc1)Cc1ccccc1 returned gsp antag 28.2µM*, RXFP1 antagonist 0.1, gsp ag inconclusive, TSHR antagonist 15.2 and RXFP1 agonist 10.0%.
CS(=O)(=O)c1ncc(Cl)c(C(=O)Nc2ccc3ccccc3c2)n1 was read as gsp antag 3.8%, RXFP1 antagonist -93.0*, gsp ag -18.8%, TSHR antagonist inconclusive and RXFP1 agonist 0.9%.
`COc1cc2cc(CCOC(=O)c3ccc(F)cc3)oc(=O)c2cc1OC` gave gsp antag 50.1µM*, TSHR antagonist -2.0 and RXFP1 agonist 2.2%.
`COc1ccc(CNC(=O)CN2C(=O)COc3ccc(S(=O)(=O)Nc4ccccc4)cc32)cc1` gave RXFP1 agonist 1.1%.
Screening CCCCCCn1c2c(c(=N)c3c1CCC3)CCC2 returned gsp antag 35.5µM*, RXFP1 antagonist 7.8, gsp ag 16.2%, TSHR antagonist -23.6 and RXFP1 agonist 2.8%.
CC(C)c1ccc(NS(=O)(=O)c2ccc3nc(-c4ccccc4)[nH]c3c2)cc1 was read as RXFP1 antagonist -68.5* and RXFP1 agonist 0.8%.
`COC(=O)C1CCN(C(c2ccccc2)c2sc3nc(-c4ccco4)nn3c2O)CC1` (stereo not given) gave RXFP1 antagonist -1.4 and RXFP1 agonist -1.4%.
CCCS(=O)(=O)c1ncc(Cl)c(C(=O)Nc2c(C(=O)Nc3ccccc3)oc3ccccc23)n1 was read as RXFP1 antagonist -26.3 and RXFP1 agonist -1.3%.
`CCOc1ccccc1NC(=O)COC(=O)C(CC)c1ccccc1` (stereo not given) gave gsp antag 10µM*, RXFP1 antagonist -10.8, gsp ag 25.2%, TSHR antagonist -3.4 and RXFP1 agonist 0.6%.
Screening Cc1ccccc1CS(=O)(=O)c1nnc([C@H](Cc2ccccc2)NC(=O)OC(C)(C)C)o1 returned gsp antag 22.0%, RXFP1 antagonist -66.7*, gsp ag -58.6%, TSHR antagonist inconclusive and RXFP1 agonist -0.3%.
`C=CC[n+]1c(-c2ccc(Cl)cc2Cl)csc1Nc1c(C)n(C)n(-c2ccccc2)c1=O` gave gsp antag inconclusive, RXFP1 antagonist -67.8*, gsp ag 2.1%, TSHR antagonist -9.2 and RXFP1 agonist 0.2%.

Bioassay records from PubChem.
